Shown are actives, neighbours in structure and some others; about 9.9% of the full set was active somewhere.
IL1B secr inh: inhibitors of inflammasome signaling (IL-1 beta secretion); activity change, % at 57.5 µM; 4.7% of 360,000 active; THP-1 LPS/ATP IL-1B secretion, AlphaLISA, 16 h; stronger effect = lower value; in the data active means activity change below about -50%; inconclusive means mostly about -30% to -49%; further: on the % scale 0 is the no-effect control and ±100 the full control effect
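Secreted IL-1B measured by AlphaLISA bead assay after 16 h compound exposure of THP-1 cells; compounds (final up to 57.5 uM) added 1 h before LPS (250 ng/mL) and ATP (1.25 mM) stimulation; lower signal means less secretion.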
MCF10A rerep: induces DNA re-replication in MCF 10a normal breast cells; Potency, µM (series often up to 46.1 µM), for the others: at the top dose activity, positive = re-replication, actives largely listed as activators; 2.9% of 350,000 active; AID 624296; MCF 10A DNA re-replication, Hoechst nuclear intensity, 48 h; further: potency means the concentration at half of the fitted maximal effect; % of control where 0% means no effect; nearly all actives have a fitted effect of over 50% in size
KB-3-1 cytotox: KB-3-1 parental cell cytotoxicity; KB-3-1 viability, CellTiter-Glo ATP luminescence, 72 h; Potency, µM (titrated, usually from 46.1 µM), most hits filed as cytotoxic; 1.4% of 400,000 active; AID 1347075; further: potency means the concentration at half of the fitted maximal effect; on the % scale 0 is the no-effect control and ±100 the full control effect; nearly all actives have a fitted effect of over 60% in size
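Viability of parental KB-3-1 cells, measured by CellTiter-Glo luminescence, followed a 72 h incubation at 37 °C with pinned compounds in phenol-red-free DMEM containing 10% FBS.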
SW480 rereplic: inducers of DNA re-replication in SW480 colon cancer cells. SW480 DNA re-replication, Hoechst DNA content imaging, 48 h. Potency, µM (doses to about 46.1 µM), inactives show top-dose re-replication activation, hits mostly activators. 1.8% of 340,000 active. AID 624297; further: potency means the concentration at half of the fitted maximal effect; % of control where 0% means no effect; nearly all actives have a fitted effect of over 55% in size
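250 cells/well; 23 nL cpd via pin tool; 48 hr, 37 C, 5% CO2; Hoechst 40 min; imager read of total nuclear intensity, ex 405/em 500-530 nm.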
KB-V1 cytotox: KB-V1 MDR subline cytotoxicity. 3.4% of 400,000 active. Potency, µM (titrated, usually from 46.1 µM), most hits filed as cytotoxic. AID 1347076. KB-V1 MDR cells viability, CellTiter-Glo, 72 h; further: potency means the concentration at half of the fitted maximal effect; on the % scale 0 is the no-effect control and ±100 the full control effect; nearly all actives have a fitted effect of over 60% in size
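Readout: CellTiter-Glo luminescence, 10 min after addition. Cells: KB-V1 MDR subline, 72 h at 37 degrees C with compound. Analysis: corrected, normalized data fitted to concentration-effect curves.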
Starred values were filed as active, the others as inactive; i = inactive; u = inconclusive; x = no result given; ! = not active in a repeat. Unless noted, the call rests on the fitted dose curve; in most records, active means well fitted curve in the direction sought with a large enough effect; inconclusive means small, poorly fitted or top-dose-only effect, or another doubt; inactive means no such curve, though single readings can be large; an effect the other way counts as inactive or inconclusive.

SMILES	IL1B secr inh	MCF10A rerep	KB-3-1 cytotox	SW480 rereplic	KB-V1 cytotox
COc1ccc(Cl)cc1C(=O)Nc1cccc(-c2ccc3nncn3n2)c1	-64*	0%	i	-2%	i
CCCC1CCc2c(sc(NC(=O)OCC)c2C#N)C1 (stereo unspecified)	u	u	u	10µM*	5.8µM*
O=C(c1cccc([N+](=O)[O-])c1)N1CCN(CCc2ccncc2)CC1	x	x	i	x	i
O=C(Cc1ncc(C(F)(F)F)cc1Cl)N1CCN(c2ccc(F)cc2)CC1	-1	4%	i	1%	i
CNS(=O)(=O)c1cccc(C(=O)OCC(=O)Nc2ccc3ccccc3c2)c1	20	0%	i	-2%	i
COc1ccc(C2=NN(C(C#N)c3ccc(OC)cc3)C(c3ccccc3)C2)cc1 (stereo unspecified)	19	u	23µM*	10%	6.5µM*
Cc1ccc(S(=O)(=O)Nc2ccc3nc(N)sc3c2)cc1	-3	21%	u	-3%	21µM*
Cc1ccc2c(c1)C(O)(CC(=O)/C=C/C=C/c1ccccc1)C(=O)N2 (stereo unspecified)	-56*	u	i	-1%	i
Cc1[nH]c2ccccc2c1C(=O)COC(=O)Cn1cnc2ccccc21	30	7%	i	3%	i
Cc1ccc2c(c1)nnn2C1CCN(C(=O)C2CCCCC2)CC1	u	8%	i	0%	i
C=CCc1cc(OC)ccc1OCC(O)CN1CCN(c2ccc(OC)cc2)CC1 (stereo unspecified)	-12	u	i	8%	18µM*!
Cc1ccc(NS(=O)(=O)c2ccc(C)c(NC(=S)NCCN3CCOCC3)c2)c(C)c1	15	u	i	u	i
O=C(Nc1nncs1)c1cc(S(=O)(=O)N2CCCCC2)ccc1Cl	7	1%	i	-8%	i
Cc1ccccc1-c1nnn(CC(=O)NC(=O)NC2CCCC2)n1	-54*	-5%	x	3%	x
CCCOc1ccc(N2C(=O)CC(N3CCC(C(=O)OCC)CC3)C2=O)cc1 (stereo unspecified)	20	15µM*	i	2%	i
CCN(CC(=O)Nc1cc(Cl)cc(Cl)c1)CC(=O)NC1CCS(=O)(=O)C1 (stereo unspecified)	-5	3%	i	22%	i
CCOC(=O)N1CCN(C(=O)C2CCC(=O)N(Cc3cccc(C(F)(F)F)c3)C2)CC1 (stereo unspecified)	-1	1%	i	8%	i
O=[N+]([O-])c1ccc(Cl)c(/C=N/n2c(COc3ccccc3)n[nH]c2=S)c1	-8	u	i	u	16µM*
CCO[C@@H]1OC(C(=O)N2CCN(Cc3ccc4c(c3)OCO4)CC2)=C[C@H](C2CCCCC2)[C@H]1CCCO	-60*	16%	i	2%	i
Clc1ccc2c(N/N=C/c3cccc(Br)c3)ccnc2c1	-99*	u	u	u	i
COc1cccc(-c2noc(C3CCCN(C(=O)CC(C)(C)C)C3)n2)c1 (stereo unspecified)	17	0.46µM*	i	24%	i
O=C(c1cccc2ccccc12)N1CCN=C1SCc1ccc([N+](=O)[O-])cc1	-65*	-6%	i	0%	i
COC(=O)[C@@]12C[C@@H](CC(=O)NCc3cccs3)C(=O)N(Cc3ccccc3)C1=CCC(C)(C)C2	0	x	i	x	u
O=C(COc1cccc2ccccc12)N/N=C/c1ccccc1OCc1ccc(C(=O)O)cc1	u	u	i	3%	i
COc1cc(-c2ccc3oc(-c4ccsc4)cc(=O)c3c2)cc(OC)c1OC	-58*	u	u	-49%	i
O=C(COC(=O)c1cccc(S(=O)(=O)N2CCOCC2)c1)c1ccccc1	1	0%	i	0%	i
COc1ccc(C)cc1NC(=O)CSc1nc2scc(C)c2c(=O)[nH]1	23	18µM*	i	u	i
O=C(c1ccc2c(=O)n(Cc3ccccc3Cl)c(=S)[nH]c2c1)N1CCCC1	39	3%	i	1%	i
